Inconclusive results are not listed. The source made the active and inactive calls. The call rests on the fitted dose curve; in most records, active means well fitted cell-killing curve with a large enough effect; inconclusive means small, poorly fitted or top-dose-only effect, or effect the other way; inactive means flat fitted curve, though single readings scatter.
Legend:
Assay in all cases: Primary qHTS to identify gynecologic anti-cancer compounds using libraries of approved drugs and bioactive compounds (AID 1345084); further: nearly all actives have a fitted effect of over 55% in size
C33A = conditions: Gynecologic cancer cell panel viability, ATPlite luminescence, 48 h; series mostly up to 57.5 µM
How it was run: (§1)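 Cell viability after 48 h drug treatment, ATPlite luminescence readout; five doses.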

CAOV3 = conditions: Gynecologic cancer cell panel viability, ATPlite luminescence, 48 h; series mostly up to 57.5 µM
How it was run: as §1

CASKI = conditions: Gynecologic cancer cell panel viability, ATPlite luminescence, 48 h; series mostly up to 57.5 µM
How it was run: as §1

Es-2 = conditions: Gynecologic cancer cell panel viability, ATPlite luminescence, 48 h; series mostly up to 57.5 µM
How it was run: as §1

HeLa = conditions: Gynecologic cancer cell panel viability, ATPlite luminescence, 48 h; series mostly up to 57.5 µM
How it was run: as §1

Hek293T = conditions: Gynecologic cancer cell panel viability, ATPlite luminescence, 48 h, control line for the selectivity index; series mostly up to 57.5 µM
How it was run: as §1

JEG-3 = conditions: Gynecologic cancer cell panel viability, ATPlite luminescence, 48 h; series mostly up to 57.5 µM
How it was run: as §1

OV90 = conditions: Gynecologic cancer cell panel viability, ATPlite luminescence, 48 h; series mostly up to 57.5 µM
How it was run: as §1

PA-1 = conditions: Gynecologic cancer cell panel viability, ATPlite luminescence, 48 h; series mostly up to 57.5 µM
How it was run: as §1

SKOV3 = conditions: Gynecologic cancer cell panel viability, ATPlite luminescence, 48 h; series mostly up to 57.5 µM
How it was run: as §1

Tov-21-G = conditions: Gynecologic cancer cell panel viability, ATPlite luminescence, 48 h; series mostly up to 57.5 µM
How it was run: as §1

Tov112D = conditions: Gynecologic cancer cell panel viability, ATPlite luminescence, 48 h; series mostly up to 57.5 µM
How it was run: as §1

Measured: Potency

Cc1cc(C)cc(-c2cnc3cc(Cl)c(-c4cccc(O)c4)cc3c2OCCCN)c1
inactive: all assays above

CCCCOc1ccc(S(=O)(=O)n2c(C)nc3ccccc32)cc1
inactive: all assays above

CNC(=O)[C@@H](c1ccccc1)N1CCc2cc(OC)c(OC)cc2[C@@H]1CCc1ccc(C(F)(F)F)cc1
inactive: all assays above

COc1cc(C(C)C)c(Oc2cnc(N)nc2N)cc1I
inactive: all assays above

CCOC(=O)N1c2ccc(C(F)(F)F)cc2C(N(Cc2cc(C(F)(F)F)cc(C(F)(F)F)c2)C(=O)OC)CC1CC (stereo not given)
inactive: all assays above

Cc1cc(C)nc(SCC(=O)Nc2ncc(Cc3cccc4ccccc34)s2)n1
inactive: all assays above

N#Cc1cccc(C(=O)Nc2cc(-c3ccccc3)nn2-c2ccccc2)c1
inactive: all assays above

CC1(C=O)CCCC2(C)C1CCC13CC(CO)C(CCC12)C3 (stereo not given)
inactive: all assays above

COc1cc(-c2nc(N[C@H](CO)Cc3ccccc3)ccc2C(=O)NCCOc2ccccc2)cc(OC)c1OC
inactive: all assays above

COc1ccccc1OCCNCC(O)CCOc1cccc2[nH]c3ccccc3c12 (stereo not given)
inactive: all assays above

CC(C)=CCCC1(C)C2CCC1(C)C(O)C2 (stereo not given)
inactive: all assays above

O=C(Nc1ccccc1)N1CCC(Cc2cnc3ccccc3c2)CC1
inactive: all assays above

c1cc(-c2cnn3cc(-c4ccc(N5CCNCC5)cc4)cnc23)c2cccnc2c1
inactive: all assays above

O=S(=O)(Nc1cc(Cl)c(Oc2cnc3ccccc3c2)c(Cl)c1)c1ccc(Cl)cc1Cl
inactive: all assays above

Cc1cccc(-c2[nH]ncc2-c2ccc(F)c(-c3cnn(CCO)c3)c2)n1
inactive: all assays above

Source: PubChem BioAssay (NCATS)
